Reference: PubChem BioAssay (Tox21)
Records with an inconclusive call do not appear. The source made the active and inactive calls. Unless noted, calls come from the whole dose curve; as a rule, active = well fitted curve in the direction sought with a large enough effect in the repeat runs; inconclusive = weak or mixed curves; inactive = no such curve, though single readings can be large; an effect the other way counts as inactive or inconclusive.

Legend:
[1] = qHTS RealTime-Glo MT Cell Viability Assay in HepG2 cells - 32 hour (AID 1224877); note: nearly all actives have a fitted effect of over 55% in size
Method in brief: (§1)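 HepG2 suspension premixed with RealTime-Glo reagents is plated at 600 cells per well and left 5 h at 37 C/5% CO2. Compounds in DMSO then go in, and bioluminescence reflecting viable cell number is recorded over 40 h.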

[2] = A CellTox Green Cytotoxicity Assay to monitor cytotoxicity in HepG2 cells - 24 hour (AID 1224878); note: nearly all actives have a fitted effect of over 45% in size
Method in brief: (§2)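 Cytotoxicity was tracked as dead-cell DNA fluorescence in HepG2 cells treated with test compounds at 37 C; each time-point value comes from one kinetic series spanning 0, 8, 16, 24, 32 and 40 h.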

[3] = A CellTox Green Cytotoxicity Assay to monitor cytotoxicity in HepG2 cells - 40 hour (AID 1224879); note: nearly all actives have a fitted effect of over 40% in size
Method in brief: as §2

[4] = qHTS RealTime-Glo MT Cell Viability Assay in HEK293 cells - 0 hour (AID 1224880); note: top concentration of the series differs between compounds; nearly all actives have a fitted effect of over 45% in size
Method in brief: (§3)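 Kinetic, non-lysing viability readout. Seed HEK293 (600/well) with reagent, incubate 5 h at 37 C/5% CO2, pin 23 nL compound in DMSO, incubate at 37 C, read luminescence at 0, 8, 16, 24, 32, 40 h.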

[5] = A CellTox Green Cytotoxicity Assay to monitor cytotoxicity in HepG2 cells - 0 hour (AID 1224882); note: nearly all actives have a fitted effect of over 35% in size
Method in brief: as §2

[6] = A CellTox Green Cytotoxicity Assay to monitor cytotoxicity in HepG2 cells - 32 hour (AID 1224883); note: nearly all actives have a fitted effect of over 50% in size
Method in brief: as §2

[7] = A CellTox Green Cytotoxicity Assay to monitor cytotoxicity in HEK293 cells - 8 hour (AID 1224884); note: nearly all actives have a fitted effect of over 35% in size
Method in brief: (§4)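 Real-time, in one plate: 600 HEK293 cells/well with dead-cell DNA dye, pinned compound after 5 h, 37 C incubation over 40 h; viable cells give no appreciable fluorescence.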

[8] = qHTS RealTime-Glo MT Cell Viability Assay in HepG2 cells - 16 hour (AID 1224885); note: nearly all actives have a fitted effect of over 50% in size
Method in brief: as §1

[9] = qHTS RealTime-Glo MT Cell Viability Assay in HEK293 cells - 24 hour (AID 1224886); note: top concentration of the series differs between compounds; nearly all actives have a fitted effect of over 50% in size
Method in brief: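 Reads taken at 0, 8, 16, 24, 32 and 40 h from the same wells. HEK293 cells (600/well) carried RealTime-Glo reagents from seeding, with compound added after a 5 h settle at 37 C.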

[10] = qHTS RealTime-Glo MT Cell Viability Assay in HEK293 cells - 8 hour (AID 1224887); note: top concentration of the series differs between compounds; nearly all actives have a fitted effect of over 50% in size
Method in brief: as §3

[11] = A CellTox Green Cytotoxicity Assay to monitor cytotoxicity in HEK293 cells - 16 hour (AID 1224888); note: nearly all actives have a fitted effect of over 35% in size
Method in brief: as §4

[12] = qHTS RealTime-Glo MT Cell Viability Assay in HepG2 cells - 0 hour (AID 1224889); note: nearly all actives have a fitted effect of over 50% in size
Method in brief: as §1

[13] = A CellTox Green Cytotoxicity Assay to monitor cytotoxicity in HepG2 cells - 8 hour (AID 1224890); note: nearly all actives have a fitted effect of over 45% in size
Method in brief: as §2

[14] = qHTS assay to identify small molecule antagonists of the estrogen receptor alpha (ER-alpha) signaling pathway using the BG1 cell line in the presence of 0.1 nM 17-beta-estradiol - cell viability counter screen (AID 1259241); note: nearly all actives have a fitted effect of over 40% in size
Method in brief: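 CellTiter-Fluor read (30 min, 37C) on ER-alpha/ERE-luc VM7Luc4E2 cells; 22 hr compound treatment; agonist 0.1 nM E2 final; same-well multiplex.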

[15] = qHTS assay to identify small molecule antagonists of the androgen receptor (AR) signaling pathway using the MDA cell line in the presence of 0.5 nM R1881 - cell viability counter screen (AID 1259242); note: nearly all actives have a fitted effect of over 45% in size
Method in brief: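 Cells seeded at 3,000/well and allowed 5 hr at 37C, 0% CO2 before compound transfer and R1881 (0.5 nM final) addition; 16 hr later, live-cell protease fluorescence indicated cytotoxicity.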

[16] = target: Estrogen receptor (Homo sapiens) (UniProt P03372); assay: qHTS assay to identify small molecule antagonists of the estrogen receptor alpha (ER-alpha) signaling pathway using the BG1 cell line in the presence of 0.1 nM 17-beta-estradiol (AID 1259244); note: nearly all actives have a fitted effect of over 50% in size
Method in brief: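 Luciferase signal from VM7Luc4E2 ERE-reporter cells, co-dosed with test compound and 0.1 nM final 17beta-estradiol for 22 h, read with ONE-Glo.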

[17] = qHTS assay to identify small molecule phospholipidosis (PLD) inducers (AID 1259344; active = well fitted curve in the direction sought with a large enough effect; an effect the other way counts as inactive or inconclusive)
Method in brief: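 Accumulated phospholipid, stained red by LipidTOX during 24 h compound treatment of HepG2 cells at 37 C, is quantified from images as pit number and intensity, normalised per cell using Hoechst-stained nuclei.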

[18] = qHTS assay to identify small molecule HDAC inhibitors (AID 1259364)
Method in brief: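 HCT-116 wt cells, 1,500/well, overnight attach. Compounds (DMSO) 2 h, 37 °C. HDAC-Glo I/II, 30 min RT. Luminescence.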

[19] = qHTS assay to identify small molecule HDAC inhibitors - cell viability counter screen (AID 1259365)
Method in brief: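 To flag cytotoxic hits, 1,500 wild-type HCT-116 cells per well, plated the day before, receive test compounds for 2hr at 37 C before CellTiter-Glo reagent and a luminescence read.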

[20] = A CellTox Green Cytotoxicity Assay to monitor cytotoxicity in HEK293 cells - 32 hour (AID 1224881); note: nearly all actives have a fitted effect of over 40% in size
Method in brief: as §4
% is set by controls: 0 for no effect and ±100 for the full control effect.

Chain of Estrogen receptor (Homo sapiens) (P03372 whole entry, looked up): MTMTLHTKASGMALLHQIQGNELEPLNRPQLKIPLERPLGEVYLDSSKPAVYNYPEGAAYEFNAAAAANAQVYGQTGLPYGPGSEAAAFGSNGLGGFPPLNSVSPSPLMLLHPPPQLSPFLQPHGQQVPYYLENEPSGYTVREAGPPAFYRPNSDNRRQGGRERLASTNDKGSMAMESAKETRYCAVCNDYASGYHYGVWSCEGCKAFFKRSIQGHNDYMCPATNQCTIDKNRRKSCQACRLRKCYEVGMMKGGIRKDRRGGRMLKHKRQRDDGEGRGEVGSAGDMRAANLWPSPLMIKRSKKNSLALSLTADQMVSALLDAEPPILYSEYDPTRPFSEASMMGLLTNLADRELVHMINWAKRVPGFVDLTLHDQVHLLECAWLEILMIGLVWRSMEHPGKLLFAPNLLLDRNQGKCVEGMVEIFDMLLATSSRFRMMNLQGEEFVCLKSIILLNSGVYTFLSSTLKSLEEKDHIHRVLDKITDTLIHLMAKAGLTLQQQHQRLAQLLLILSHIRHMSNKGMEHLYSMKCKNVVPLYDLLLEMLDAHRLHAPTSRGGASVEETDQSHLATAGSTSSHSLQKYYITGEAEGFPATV

Nc1ccc(/C=C/c2ccc(N)cc2S(=O)(=O)O)c(S(=O)(=O)O)c1
inactive: activity change, negative = cytotoxic [1] -0.0646% [at 0.29 µM] | cytotoxicity [2] -13.6% [at 0.29 µM] | cytotoxicity increase [3] -16.8% [at 0.29 µM] | activity change, negative = cytotoxicity [4] 3.48% [at 0.29 µM] | cytotoxicity [5] 1.07% [at 0.29 µM] | cytotoxicity increase [6] -15.7% [at 0.29 µM] | cytotoxicity increase [7] 0.921% [at 0.29 µM] | activity change, negative = cytotoxic [8] 4.55% [at 0.29 µM] | activity change, negative = cytotoxicity [9] 1.86% [at 0.29 µM] | activity change, negative = cytotoxicity [10] 0.0792% [at 0.29 µM] | activity change [11] 0.863% [at 0.29 µM, stronger effect = higher value] | activity change, negative = cytotoxicity [12] 2.99% [at 0.29 µM] | cytotoxicity increase [13] -4.57% [at 0.29 µM] | activity change, negative = cytotoxicity [14] -1.15% [at 0.349 µM] | viability change, negative = cytotoxic [15] 2% [at 0.349 µM] | activity change, negative = inhibition [16] 6.51% [at 0.349 µM] | outcome [17] | activity change, negative = inhibition [18] 6.62% [at 0.349 µM] | activity change, negative = cytotoxicity [19] 0.175% [at 0.349 µM]

C=C(C)C(=O)OCCCCCCOC(=O)C(=C)C
inactive: outcome [1] | Potency [2] | Potency [3] | outcome [4] | Potency [5] | Potency [6] | Potency [7] | outcome [8] | Potency [9] | Potency [10] | Potency [11] | Potency [12] | Potency [13] | Potency [14] | Potency [15] | Potency [18] | outcome [19]

CC(=O)N(CC(O)CO)c1c(I)c(C(=O)NCC(O)CO)c(I)c(C(=O)NCC(O)CO)c1I (centres undefined)
inactive: outcome [1] | Potency [2] | Potency [3] | outcome [4] | Potency [5] | Potency [6] | outcome [8] | Potency [9] | Potency [10] | Potency [11] | Potency [12] | Potency [13] | Potency [14] | Potency [15] | Potency [16] | outcome [17] | outcome [19]

O=C1OC(=O)c2cc(Oc3ccc4c(c3)C(=O)OC4=O)ccc21
inactive: outcome [1] | Potency [2] | Potency [3] | outcome [4] | Potency [5] | Potency [6] | Potency [7] | outcome [8] | Potency [10] | Potency [11] | Potency [12] | Potency [13] | Potency [14] | Potency [15] | Potency [16] | outcome [19]

Cc1nc([N+](=O)[O-])cn1-c1ccc([N+](=O)[O-])cc1
inactive: outcome [1] | Potency [2] | Potency [3] | outcome [4] | Potency [5] | Potency [7] | outcome [8] | Potency [9] | Potency [10] | Potency [11] | Potency [12] | Potency [13] | Potency [14] | Potency [15] | Potency [16] | outcome [17] | outcome [19]

CCCCC/C=C/CC(=O)OC
inactive: outcome [1] | Potency [2] | Potency [3] | outcome [4] | Potency [20] | Potency [6] | Potency [7] | outcome [8] | Potency [10] | Potency [11] | Potency [12] | Potency [13] | Potency [14] | Potency [15] | outcome [19]

COc1cc2c3cc1Oc1cc(ccc1O)C[C@@H]1c4c(cc(OC)c(O)c4Oc4ccc(cc4)C[C@@H]3N(C)CC2)CC[N+]1(C)C
inactive: outcome [1] | Potency [2] | Potency [3] | outcome [4] | Potency [5] | Potency [6] | Potency [7] | outcome [8] | Potency [9] | Potency [10] | Potency [11] | Potency [12] | Potency [13] | Potency [14] | Potency [15] | outcome [17] | Potency [18] | outcome [19]

CCN(CC)C(=O)C1CN2CCc3cc(OC)c(OC)cc3C2CC1OC(C)=O (centres undefined)
inactive: outcome [1] | Potency [2] | Potency [3] | outcome [4] | Potency [20] | Potency [6] | outcome [8] | Potency [10] | Potency [11] | Potency [13] | Potency [14] | Potency [15] | Potency [16] | Potency [18] | outcome [19]
